# Counter-ions that a name gives are not always drawn. ± gives the standard deviation of the averaged measurements.
# Columns and labels:
# Experiment in all cases: growth (OD600 after 10 h); higher = more growth (less inhibition)
# [1] = system: E. coli TESEC Alr+ wild-type control; settings: compound 0.1 mM; raw OD600 reference: median of DMSO wells 0.241, cell-free background 0.041
# Experimental: (§1)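 TESEC Mtb Alr E. coli, or the Alr+ wild-type control, in 384-well plates with Prestwick library compounds at 0.1 mM and 1% DMSO, across arabinose induction levels of 1E3 to 1E7 nM. Growth is read as OD600 after 10 h at 37 °C in triplicate biological replicates.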
# E. coli TESEC Mtb Alr [2] = settings: compound 0.1 mM
# Experimental: as §1
# E. coli TESEC Mtb Asd = settings: compound 0.1 mM
# Experimental: (§2)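 TESEC E. coli strains in which the native enzyme is deleted and replaced by arabinose-inducible Mtb Asd, DapB, CysH or TrpD, each grown in its selective medium. Strains were screened against the Prestwick library at 0.1 mM and 1% DMSO in 384-well format at low and high arabinose induction. Growth is read as OD600 after 10 h in triplicate.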
# E. coli TESEC Mtb DapB = settings: compound 0.1 mM
# Experimental: as §2
# [3] = system: E. coli TESEC Alr+ wild-type control; settings: compound 0.1 mM; raw OD600 reference: median of DMSO wells 0.49, cell-free background 0.052
# Experimental: (§3)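 TESEC Mtb Alr E. coli (ΔaraC ΔtolC ΔentC Δalr ΔdadX, arabinose-inducible Mtb Alr) or the Alr+ wild-type control strain, grown in defined M9-fructose medium without D-alanine in 96-well plates with Prestwick library compounds at 0.1 mM and 1% DMSO. Low Alr induction is 0.1 µM arabinose and high induction is 10 mM arabinose.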
# E. coli TESEC Mtb Alr [4] = settings: compound 0.1 mM; remark: listed apart in the source
# Experimental: as §3
# [5] = arabinose 1000 nM, raw OD600 reference: median of DMSO wells 0.294, cell-free background 0.041
# [6] = arabinose 10000 nM, raw OD600 reference: median of DMSO wells 0.264, cell-free background 0.041
# [7] = arabinose 100000 nM, raw OD600 reference: median of DMSO wells 0.201, cell-free background 0.041
# [8] = arabinose 1000000 nM, raw OD600 reference: median of DMSO wells 0.193, cell-free background 0.041
# [9] = arabinose 10000000 nM, raw OD600 reference: median of DMSO wells 0.146, cell-free background 0.041
# [10] = arabinose induction (level): High, raw OD600 reference: median of DMSO wells 0.331, cell-free background 0.041
# [11] = arabinose induction (level): Low, raw OD600 reference: median of DMSO wells 0.417, cell-free background 0.041
# [12] = arabinose induction (level): High, raw OD600 reference: median of DMSO wells […], cell-free background 0.041
# [13] = arabinose induction (level): Low, raw OD600 reference: median of DMSO wells 0.227, cell-free background 0.041
# [14] = arabinose 100 nM, raw OD600 reference: median of DMSO wells 0.413, cell-free background 0.052
# [15] = arabinose 10000000 nM, raw OD600 reference: median of DMSO wells […], cell-free background 0.052
Compound,growth [1],growth (E. coli TESEC Mtb Alr [2]; [5]),growth (E. coli TESEC Mtb Alr [2]; [6]),growth (E. coli TESEC Mtb Alr [2]; [7]),growth (E. coli TESEC Mtb Alr [2]; [8]),growth (E. coli TESEC Mtb Alr [2]; [9]),growth (E. coli TESEC Mtb Asd; [10]),growth (E. coli TESEC Mtb Asd; [11]),growth (E. coli TESEC Mtb DapB; [12]),growth (E. coli TESEC Mtb DapB; [13]),growth [3],growth (E. coli TESEC Mtb Alr [4]; [14]),growth (E. coli TESEC Mtb Alr [4]; [15])
CCOC(=O)[C@H](CCc1ccccc1)N[C@@H](C)C(=O)N1CCC[C@H]1C(=O)O [Enalapril maleate],0.247 ± 0.014,0.296 ± 0.017,0.25 ± 0.0032,0.231 ± 0.03,0.174 ± 0.0046,0.161 ± 0.009,0.322 ± 0.039,0.373 ± 0.067,0.188 ± 0.018,0.268 ± 0.029,0.499 ± 0.024,0.412 ± 0.011,0.355 ± 0.017
CO/N=C(\C(=O)N[C@@H]1C(=O)N2C(C(=O)O)=C(C[N+]3(C)CCCC3)CS[C@H]12)c1csc(N)n1 [Cefepime hydrochloride],0.0426 ± 0.00078,0.0381 ± 0.00085,0.0472 ± 0.0016,0.03857 ± 0.00031,0.0612 ± 0.0025,0.048 ± 0.00053,0.197 ± 0.017,0.188 ± 0.012,0.182 ± 0.0028,0.173 ± 0.011,0.0488 ± 0.0038,0.0455 ± 0.00017,0.0731 ± 0.0077
Nc1ccc(S(=O)(=O)Nc2ccc(Cl)nn2)cc1 [Sulfachloropyridazine],0.241 ± 0.0064,0.285 ± 0.029,0.174 ± 0.0032,0.231 ± 0.022,0.0969 ± 0.0044,0.165 ± 0.0072,0.392 ± 0.14,0.412 ± 0.042,0.193 ± 0.013,0.236 ± 0.03,0.425 ± 0.022,0.421 ± 0.005,0.28 ± 0.029
CCN(CC)Cc1cc(Nc2ccnc3cc(Cl)ccc23)ccc1O [Amodiaquin dihydrochloride dihydrate],0.16 ± 0.0068,0.229 ± 0.0059,0.269 ± 0.003,0.181 ± 0.0097,0.102 ± 0.0085,0.203 ± 0.0054,0.179 ± 0.011,0.387 ± 0.051,0.209 ± 0.017,0.28 ± 0.06,0.527 ± 0.047,0.4131 ± 0.00099,0.322 ± 0.0054
Nc1nc2c(ncn2COCCO)c(=O)[nH]1 [Acyclovir],0.255 ± 0.014,0.287 ± 0.021,0.2708 ± 0.0022,0.239 ± 0.019,0.196 ± 0.014,0.139 ± 0.0044,0.374 ± 0.016,0.416 ± 0.047,0.206 ± 0.005,0.26 ± 0.024,0.47 ± 0.04,0.413 ± 0.011,0.355 ± 0.029
CC(C)(C)NC(=O)[C@@H]1CN(Cc2cccnc2)CCN1C[C@@H](O)C[C@@H](Cc1ccccc1)C(=O)N[C@H]1c2ccccc2C[C@H]1O [Indinavir sulfate],0.2105 ± 0.00051,0.293 ± 0.014,0.241 ± 0.0041,0.221 ± 0.02,0.149 ± 0.0054,0.139 ± 0.004,0.239 ± 0.05,0.403 ± 0.025,0.216 ± 0.0067,0.286 ± 0.022,0.558 ± 0.12,0.422 ± 0.014,0.281 ± 0.01
CC/C(=C(\c1ccccc1)c1ccc(OCCN(C)C)cc1)c1ccccc1 [Tamoxifen citrate],0.0423 ± 0.0005,0.0419 ± 0.002,0.048 ± 0.0005,0.0466 ± 0.0016,0.0485 ± 0.0015,0.0425 ± 0.00078,0.0517 ± 0.002,0.0526 ± 0.002,0.04873 ± 0.00038,0.0937 ± 0.078,0.0552 ± 0.015,0.0503 ± 0.00091,0.0549 ± 0.0014
C[C@@H](O)[C@H]1C(=O)N2C(C(=O)O)=C(SCCNC=N)C[C@H]12 [Imipenem],0.216 ± 0.0037,0.282 ± 0.0094,0.269 ± 0.0053,0.202 ± 0.035,0.174 ± 0.0056,0.136 ± 0.0047,0.296 ± 0.1,0.37 ± 0.065,0.198 ± 0.012,0.231 ± 0.015,0.271 ± 0.022,0.165 ± 0.11,0.111 ± 0.011
CC(=O)O[C@]1(C(C)=O)CC[C@H]2[C@@H]3C=C(C)C4=CC(=O)CC[C@@H]4[C@H]3CC[C@@]21C [Nomegestrol acetate],0.1345 ± 0.001,0.127 ± 0.02,0.0606 ± 0.0005,0.124 ± 0.0062,0.061 ± 0.0017,0.0997 ± 0.0051,0.126 ± 0.018,0.104 ± 0.0027,0.144 ± 0.014,0.129 ± 0.0045,0.14 ± 0.0081,0.229 ± 0.082,0.0935 ± 0.015
O=C(NCC(O)CO)c1c(I)c(C(=O)NCC(O)CO)c(I)c(N(CCO)C(=O)CO)c1I (centres undefined) [Ioversol],0.257 ± 0.0068,0.308 ± 0.017,0.288 ± 0.013,0.208 ± 0.015,0.192 ± 0.0057,0.169 ± 0.0037,0.477 ± 0.014,0.46 ± 0.019,0.202 ± 0.015,0.256 ± 0.028,0.452 ± 0.008,0.408 ± 0.015,0.362 ± 0.017
COc1ccc(CC2c3cc(OC)c(OC)cc3CC[N+]2(C)CCC(=O)OCCCCCOC(=O)CC[N+]2(C)CCc3cc(OC)c(OC)cc3C2Cc2ccc(OC)c(OC)c2)cc1OC (centres undefined) [Atracurium besylate],0.177 ± 0.0075,0.271 ± 0.013,0.25 ± 0.011,0.174 ± 0.014,0.127 ± 0.0067,0.137 ± 0.006,0.283 ± 0.059,0.398 ± 0.037,0.171 ± 0.017,0.218 ± 0.05,0.431 ± 0.027,0.416 ± 0.014,0.336 ± 0.06
CNC(=O)c1c(I)c(C(=O)NCC(=O)Nc2c(I)c(C(=O)O)c(I)c(C(=O)NCCO)c2I)c(I)c(N(C)C(C)=O)c1I [Ioxaglic acid],0.239 ± 0.0087,0.2972 ± 0.0024,0.28 ± 0.0056,0.219 ± 0.0065,0.215 ± 0.015,0.139 ± 0.0059,0.343 ± 0.027,0.359 ± 0.048,0.198 ± 0.013,0.211 ± 0.013,0.606 ± 0.023,0.426 ± 0.0094,0.3518 ± 0.0018
CN[C@@H]1[C@@H](O)[C@@H](O[C@@H]2[C@@H](O)[C@H](O[C@H]3OC(CN)=CC[C@H]3N)[C@@H](N)C[C@H]2N)OC[C@]1(C)O [Sisomicin sulfate],0.0439 ± 0.00085,0.04797 ± 0.00015,0.0404 ± 0.00055,0.0483 ± 0.00072,0.0422 ± 0.00046,0.0657 ± 0.002,0.075 ± 0.0066,0.107 ± 0.055,0.144 ± 0.032,0.0843 ± 0.01,0.198 ± 0.21,0.231 ± 0.15,0.3071 ± 0.0019

# Source: the supplement of paper PMC9262897, “Low-cost anti-mycobacterial drug discovery using engineered E. coli” (Nature Communications, 2022)
